# PubChem BioAssay (EPA / NIEHS)
# Values joined by “and” are separate entries in the source; they are usually repeats but may differ in a detail not shown here. Equal values may be shown once. Inconclusive results are not listed. A structure can be active in one record and inactive in another. Active and inactive are the calls of the source. The calls were made as follows: active = hit-call score of the fitted dose curve at least 0.9, where 1 is the maximum; inconclusive = response in the unintended direction; inactive = score below 0.9.
# Target: Cellular tumor antigen p53 (Homo sapiens) (UniProt P04637)
# Assay: TOX21_p53_BLA_p5_ratio: Tox21 HCT-116 p53 Agonism Beta-lactamase Assay, Ratio, Phase 5 (AID 2283599)
# Outline: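 HCT-116 cells carrying a p53-inducible beta-lactamase reporter were seeded at 4000 cells/well and dosed after 5 h with compound in DMSO (217-fold dilution). After 16 h at 37C, CCF4-AM substrate was added for 2 h, and the 460/530 nm emission ratio was scored as gain-of-signal versus DMSO.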
# Cellular tumor antigen p53 (Homo sapiens), sequence (P04637 whole entry, looked up): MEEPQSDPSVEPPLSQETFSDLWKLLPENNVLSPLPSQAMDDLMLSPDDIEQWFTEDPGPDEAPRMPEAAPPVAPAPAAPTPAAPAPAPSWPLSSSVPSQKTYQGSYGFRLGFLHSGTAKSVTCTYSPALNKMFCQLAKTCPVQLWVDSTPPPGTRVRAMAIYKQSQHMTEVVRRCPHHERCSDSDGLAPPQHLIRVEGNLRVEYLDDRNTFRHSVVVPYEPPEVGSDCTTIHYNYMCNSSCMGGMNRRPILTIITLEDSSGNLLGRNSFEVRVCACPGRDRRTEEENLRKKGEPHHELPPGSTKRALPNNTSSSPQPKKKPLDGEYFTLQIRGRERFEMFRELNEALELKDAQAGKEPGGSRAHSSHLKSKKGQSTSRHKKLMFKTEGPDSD
Structure (SMILES),outcome,AC50
Cc1cc(-c2ccc(N)c(C)c2)ccc1N,inactive,–
CCOC(=O)C(O)(c1ccc(Cl)cc1)c1ccc(Cl)cc1,–,80.1 µM (active) and 66.1 µM (active)
OCC(O)CO,inactive,–
ClC(Cl)=C(c1ccc(Cl)cc1)c1ccc(Cl)cc1,inactive,–
NS(=O)(=O)C(F)(F)C(F)(F)C(F)(F)C(F)(F)C(F)(F)C(F)(F)C(F)(F)C(F)(F)F,–,82.3 µM (active)
CC(c1ccc(O)cc1)(c1ccc(O)cc1)c1ccc(O)cc1,inactive,–
CN(C)CCO,inactive,–
c1cc2ccc3cccc4ccc(c1)c2c34,inactive,–
CCC(C)(c1ccc(O)cc1)c1ccc(O)cc1,inactive,75.7 µM (active)
ClC1=C(Cl)[C@]2(Cl)[C@@H]3[C@@H](Cl)[C@H]4O[C@H]4[C@@H]3C1(Cl)C2(Cl)Cl,inactive,–
Oc1ccc(C(c2ccc(O)cc2)(C(F)(F)F)C(F)(F)F)cc1,inactive,72.8 µM (active)
C=CC(=O)NCNC(=O)C=C,inactive,–
Cc1ccc(O)c(C)c1,inactive,–
CC(C)(O)C(=O)Nc1ccc([N+](=O)[O-])c(C(F)(F)F)c1,inactive,–
C[C@]12CCC(=O)C=C1CC[C@@H]1[C@@H]2CC[C@]2(C)C(=O)CC[C@@H]12,inactive,–
CC(C)C(=O)OCC(C)(C)C(OC(=O)C(C)C)C(C)C (stereo not drawn),inactive,–

Structure (SMILES),outcome,AC50
O=NN(c1ccccc1)c1ccccc1,inactive,–
O=C(N[C@H]1CN2CCC1CC2)c1cc2ccoc2cn1,inactive,–
CO/C=C(/C(=O)OC)c1ccccc1COc1cccc(C(F)(F)F)n1,–,4.18 µM (active)
CCC(C)c1cc([N+](=O)[O-])cc([N+](=O)[O-])c1O (stereo not drawn),–,3.4 µM (active)
COS(=O)(=O)OC,inactive,–
Nc1ccc(-c2ccc(N)cc2)cc1,inactive,–
Cc1cccc([N+](=O)[O-])c1,inactive,–
O=C(O)C(F)(F)C(F)(F)C(F)(F)C(F)(F)C(F)(F)C(F)(F)C(F)(F)C(F)(F)F,–,82.9 µM (active)
CCCCCCCCCC[N+](C)(C)CCCCCCCCCC,–,72.9 µM (active) and 39.8 µM (active)
CC(C)(c1ccccc1)c1ccc(O)cc1,inactive,73.1 µM (active)
ClC1=C(Cl)[C@]2(Cl)[C@@H]3[C@H]4C[C@H]([C@@H]5O[C@H]45)[C@@H]3[C@@]1(Cl)C2(Cl)Cl,inactive,–
Clc1ccc(Cl)cc1,inactive,–
Oc1c(Cl)c(Cl)c(Cl)c(Cl)c1Cl,inactive,8.02 µM (active)
C[C@]12CCC(=O)C=C1CC[C@@H]1[C@@H]2CC[C@@]2(C)[C@H]1CC[C@]2(C)O,inactive,47.1 µM (active)
O=C(NC(=O)c1c(F)cccc1F)Nc1cc(Cl)c(OC(F)(F)C(F)F)c(Cl)c1,inactive,–
Clc1ccc(C(c2ccccc2Cl)C(Cl)(Cl)Cl)cc1 (stereo not drawn),inactive,72.8 µM (active)
